# Reference: PubChem BioAssay AID493222 (Johns Hopkins Ion Channel Center, 2011)
# The campaign covered roughly 2,400 compounds. About 95 (4%) were called active.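 Rule for the calls: active = mean of duplicate membrane potential ratios lying over 3 SD above or below the buffer control mean, so actives fall on both sides; inactive = the rest.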 Not all results are given here.
# Test: membrane potential effects in parental HEK293, counter-screen for CHT inhibitor project, cell-based, membrane potential dye (AID 493222);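 note: parental cells lack the transporter so any hit is non-specific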;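 for membrane potential ratio readout (active if shifted either direction beyond buffer ±3SD; no single direction): ratio is peak minus trough fluorescence over baseline after EC90 choline challenge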
# Settings: choline response, at 10 µM; active = decrease or increase beyond buffer ±3SD
row,SMILES,membrane potential ratio readout (active if shifted either direction beyond buffer ±3SD; no single direction)
1,CCn1c(SCCC(C)C)nnc1-c1c[nH]c2ccccc12,inactive
2,CC(NC(=O)c1ccc(N2CCNCC2)c([N+](=O)[O-])c1)C12CC3CC(CC(C3)C1)C2 (centres undefined),inactive
3,O=C(O)c1ccc(N/N=C/c2cn(-c3ccccc3)nc2-c2cccs2)cc1,inactive
4,CCOc1ccc(/C=C2\SC(=S)N(NC(=O)c3ccncc3)C2=O)cc1OC,inactive
5,Cc1oc2cc([N+](=O)[O-])c(O)c([N+](=O)[O-])c2c1C(=O)c1ccc(Br)cc1,2.79 (active)
6,Cc1ccc(NNC(=O)c2cccs2)cc1Cl,inactive
7,CC(C)(C)C(=O)/C(C#N)=C/c1ccc(O)cc1,inactive
8,CCC(Oc1ccccc1C)C(=O)Nc1ccc(S(=O)(=O)Nc2cc(C)on2)cc1 (centres undefined),inactive
9,C/C(=N\Nc1nc2ccccc2[nH]1)c1cccs1,inactive
10,CCc1ccccc1N1CN(Cc2ccco2)CNC1=S,inactive
11,COc1ccc(N2C(=O)CNC2=S)cc1,inactive
12,O=C(Cn1ncc2c3ccccc3n(Cc3ccccc3)c2c1=O)NCCCN1CCOCC1,inactive
13,CCOCCCN(C)C1CCN(C(=O)c2oc3ccccc3c2NC(=O)COc2cccc(C)c2)CC1,3.33 (active)
14,CC(=O)OCCOCn1cnn2c(=O)c(Br)c(C)nc12,inactive
15,O=C(O)CC1=C(Nc2ccccc2)C(=O)N(c2ccccc2)C1c1ccc(Cl)cc1 (centres undefined),inactive
16,O=C(Nc1nonc1-c1ccc(Cl)cc1)c1ccco1,inactive
17,C/C(=N\N=C(N)N)c1ccc(Cl)cc1,inactive
18,Cc1ccccc1-n1c(C)cc(/C=N/NC(=O)c2ccc(CN3CCOCC3)cc2)c1C,inactive
19,CCCCn1c(SCC(=O)NCC2CCCO2)nc2ccc(N3CCOCC3)cc2c1=O (centres undefined),inactive
20,O=S(=O)(Cc1cc(Cl)nc(-c2cccnc2)n1)c1ccccc1,inactive
21,O=C1/C(=C/c2ccc(F)cc2)SC(=S)N1NS(=O)(=O)c1ccccc1,inactive
22,CC(C)(C)NC(=O)NC(=O)CN1CCC(Cc2ccccc2)CC1,inactive
23,N#Cc1ccc(C(=O)Nc2cccc3cccnc23)c(F)c1,inactive
24,FC(F)(F)c1cccc(NC(=S)Nc2cccc(Cl)c2)c1,inactive
25,CC1(C)SC2C(NC(=O)COc3ccccc3)C(=O)N2C1C(=O)O (centres undefined),inactive

row,SMILES,membrane potential ratio readout (active if shifted either direction beyond buffer ±3SD; no single direction)
1,Cc1c(C(=O)OC(C)C)sc(NC(=O)c2cccnc2)c1C#N,inactive
2,CC(C)(C)c1ccc(C(=O)CSc2ncn[nH]2)cc1,inactive
3,CCN(CC(=O)NCc1ccc(Cl)cc1)C(=O)CSc1ccccc1,inactive
4,COc1ccc(-n2nnnc2CNC(=O)c2ccc3ccccc3c2)cc1,inactive
5,O=C(Nc1ccn(Cc2ccccc2)n1)c1n[nH]c([N+](=O)[O-])c1Cl,inactive
6,Cc1ccc(S(=O)(=O)/N=C(/NC(=S)Nc2c(C)n(C)n(-c3ccccc3)c2=O)c2ccccc2)cc1,inactive
7,Cc1ccc(CS(=O)(=O)c2ncc(Cl)c(C(=O)Nc3nnc(C)s3)n2)cc1,inactive
8,CC(=O)c1ccc(Oc2cc(C)nc(-n3nc(C)cc3C)n2)cc1,inactive
9,COc1ccc(C(=O)NC(=S)NNC(=O)CCc2ccccc2)cc1,inactive
10,O=C(O)c1ccc(/C=C2\SC(=S)N(NC(=O)c3ccc(Br)cc3)C2=O)cc1,inactive
11,Cc1ccccc1-n1nnc2c(=O)oc3ccccc3c21,inactive
12,CC(=O)N1CCN(S(=O)(=O)c2cccc(C(=O)NC3CCC(C)CC3)c2)CC1 (centres undefined),inactive
13,Cc1ccc(C(=O)N/C(=C/C=C/c2ccccc2)C(=O)NCc2ccco2)cc1,inactive
14,O=C(Nc1ccccc1C(=O)NCCCn1ccnc1)c1ccc(Cl)cc1Cl,inactive
15,O=C1c2cccc3cccc(c23)C(=O)N1CCCCCc1n[nH]c(=S)o1,inactive
16,Cc1cc(NS(=O)(=O)c2ccc(NC(=O)C(C)Oc3cccc(C)c3C)cc2)nc(C)n1 (centres undefined),inactive
17,CCS(=O)(=O)C1=NSC2=NC(=O)/C(=C\c3ccc(OS(=O)(=O)c4ccccc4)cc3)C(=N)N21,inactive
18,O=C(C1CCN(S(=O)(=O)c2ccc(Br)s2)CC1)N1CCN(c2ccccc2)CC1,inactive
19,COc1nc(OC)nc(N(C)CCO)n1,inactive
20,COc1ccc(OCC(=O)OCCN(C)C)cc1,inactive
21,CC1CN(S(=O)(=O)c2ccc(C(=O)NN3CCN(C)CC3)cc2)CC(C)O1 (centres undefined),inactive
22,CCN(CC)CCC(c1ccc2c(c1)OCO2)c1c(OC)cc(OC)c2c(-c3ccccc3)cc(=O)oc12 (centres undefined),inactive
23,O=C(CCCN1C(=O)CSc2ncccc21)N1CCN(c2cccc(C(F)(F)F)c2)CC1,inactive
24,CCN(CC)Cc1c(C(=O)N/N=C/c2cccc(OCc3ccc(F)cc3)c2)nnn1-c1nonc1N,inactive
25,CC(Oc1ccc2ccccc2c1)C(=O)NNC(=S)NC(=O)c1ccco1 (centres undefined),inactive

row,SMILES,membrane potential ratio readout (active if shifted either direction beyond buffer ±3SD; no single direction)
1,Cc1oc2c(F)c(F)c(F)c(F)c2c1S(=O)(=O)Nc1cccc(C(F)(F)F)c1,inactive
2,CCN(Cc1ccccc1)S(=O)(=O)c1cc(C(=O)O)ccc1OC,inactive
3,O=[N+]([O-])c1ccccc1Nc1ccc(O)cc1,2.4 (active)
4,Cc1ccc2c(C)c(C(=O)N3CCC(N4CCC(C(=O)NC5CC5)CC4)CC3)oc2c1,inactive
5,CCOc1ccccc1Nc1ccc2nonc2c1[N+](=O)[O-],inactive
6,C/C(=N/NC(=O)c1cc(Cl)ccc1O)C12CC3CC(CC(C3)C1)C2,inactive
7,CCOC(=O)N1CCN(C(=O)c2ccc(CN(c3ccc(C)c(C)c3)S(C)(=O)=O)cc2)CC1,inactive
8,Cc1ccc(C(=O)NC2CCCC(C)C2C)cc1S(=O)(=O)N1CCCCC1 (centres undefined),inactive
9,COC(=O)CN1C(C)=Nc2ccc(Br)cc2C1c1ccccc1 (centres undefined),inactive
10,O=C(OCC(=O)c1c[nH]c2ccccc12)c1cccc(O)c1,inactive
11,O=C(NCCCn1ccnc1)C(=O)c1cn(CC(=O)N2CCCCCC2)c2ccccc12,inactive
12,Cc1ccc(SC(CC(=O)c2ccc(C(C)(C)C)cc2)C(=O)O)cc1 (centres undefined),inactive
13,Oc1c(Cl)cc(Cl)c(Cl)c1Cc1c(O)c(Cl)cc(Cl)c1Cl,inactive
14,Cc1[nH]c2ccccc2c1C(=O)CN1CCCC(C)C1 (centres undefined),inactive
15,CCOC(=O)N1CCN(C(=O)C2CCN(c3ncnc4c3sc3cccc(F)c34)CC2)CC1,inactive
16,COc1ccc(S(=O)(=O)N2CCN(C(=O)NC3CCCCC3)CC2)cc1,inactive
17,Cc1ccc2nc(Nc3ccccc3)cc(C)c2c1,inactive
18,O=C(NCCc1ccc2c(c1)OCCO2)c1cc2ccccc2o1,inactive
19,Cc1nn(CC(=O)NCC2CCCO2)c(=O)c2cc3ccccc3n12 (centres undefined),inactive
20,C=CCn1c(SCc2ccc(C(=O)NCCO)cc2)nc2ccccc2c1=O,inactive
21,Cc1cccc(C)c1NC(=O)c1ccc(CN2CCc3ccccc3C2)cc1,inactive
22,CC1CCN(CCCNC(=O)CN2C(=O)CSc3ccc(S(=O)(=O)N4CCCCC4)cc32)CC1,inactive
23,COc1ccc(Cn2c(=O)sc3ccccc32)cc1OC,-8.59 (active)
24,CCCCCn1c(=O)[nH]c2cc(C(=O)NCCCN3CCCCC3C)ccc2c1=O (centres undefined),inactive
25,CC(C)n1c(=S)[nH]c2cc(C(F)(F)F)ccc21,inactive

row,SMILES,membrane potential ratio readout (active if shifted either direction beyond buffer ±3SD; no single direction)
1,O=C(c1cccs1)C1C(c2ccc(Br)cc2)NC(=S)NC1(O)C(F)(F)F (centres undefined),inactive
2,COc1cc2ccccc2cc1C(=O)Nc1ccc(S(=O)(=O)Nc2cc(C)on2)cc1,inactive
3,Cc1cccc(N(C)C(=O)CN2C(=O)COc3ccc(S(=O)(=O)N4CCCCCC4)cc32)c1,-12.1 (active)
4,CCc1ccc2c(c1)C1(NN=C(c3ccccc3)S1)C(=O)N2 (centres undefined),inactive
5,CCCCCn1c(=O)c(C(=O)OCC)c(Cl)c2ccccc21,inactive
6,OC1CN=C2Sc3ccccc3N2C1 (centres undefined),inactive
7,CCCn1c2ccccc2c2cnn(CC(=O)NCCCN3CCCCC3CC)c(=O)c21 (centres undefined),inactive
8,COc1ccc(C(=O)NNC(=S)NC(=O)c2ccccc2)cc1,inactive
9,CNCC(O)c1ccc(O)c(O)c1 (centres undefined),inactive
10,CCNC(=O)CC1C(=O)N(c2ccc(F)cc2)C(=O)N1CCc1sccc1C (centres undefined),inactive
11,O=c1c2ccccc2nnn1CSc1nc2sc3c(c2c(=O)n1CC1CCCO1)CCC3 (centres undefined),inactive
12,CN(C)c1ccc(Nc2c3c4c(cccc4n(C)c2=O)C(=O)c2ccccc2-3)cc1,inactive
13,CC(=O)Nc1nc2c(s1)C(=O)NCC(C)(C)C2,inactive
14,CCC(C(=O)N1CCOCC1)n1c(C(=O)OC)cc2occc21 (centres undefined),inactive
15,COc1ccc(/C=C2/SC(=O)N(CCCCCC(=O)Nc3ccccc3C(=O)O)C2=S)cc1,inactive
16,COc1ccc(C(=O)NC(C)c2nccs2)cc1OC1CCN(C(C)C)CC1 (centres undefined),inactive
17,O=C(/C=C/c1cn(-c2ccccc2)nc1-c1ccc2c(c1)OCCO2)NCCCN1CCOCC1,inactive
18,COc1cccc(-c2nn(-c3ccccc3)cc2/C=C(\C#N)C(=O)NCCCn2ccnc2)c1,inactive
19,COc1ccc(C(CNC(=O)c2cccc(NS(=O)(=O)c3ccc(C)c(F)c3)c2)N2CCCC2)cc1 (centres undefined),inactive
20,CC(C)CCn1c(CN(C)Cc2ccccc2)nc2c1c(=O)n(C)c(=O)n2C,inactive
21,CCC(=O)Nc1nnc(S(=O)(=O)N(CC(C)C)c2ccccc2)s1,inactive
22,O=S(=O)(c1cccc(-c2nnc(SC(F)F)n2-c2ccccc2)c1)N1CCCCC1,inactive
23,CCc1cc2c(N3CCN(c4nnc(CC)s4)CC3)ncnc2s1,inactive
24,O=C(c1c(F)cccc1Cl)N1CCN(S(=O)(=O)c2ccc3c(c2)OCCCO3)CC1,inactive
25,CCc1nc(C)cn1S(=O)(=O)c1cc([N+](=O)[O-])ccc1Cl,2.6 (active)

row,SMILES,membrane potential ratio readout (active if shifted either direction beyond buffer ±3SD; no single direction)
1,CC1CCCC(NC(=O)c2cccc(N3CCCC3=O)c2)C1C (centres undefined),inactive
2,Cc1cccc(-c2nc3ccc(C(=O)NCCN4CCN(C)CC4)cc3nc2-c2cccc(C)c2)c1,inactive
3,Cc1cc(OC(C)C(=O)Nc2ccc(S(=O)(=O)Nc3onc(C)c3C)cc2)cc(C)c1Cl (centres undefined),inactive
4,COCCNc1nc(-n2nc(C)cc2C)nc2sc3c(c12)CCCC3,inactive
5,O=C(Nc1ccc(F)c(Cl)c1)C1CCN(S(=O)(=O)c2cccnc2)CC1,inactive
6,CCC(C)c1ccc(NC(=S)NCc2ccccn2)cc1 (centres undefined),inactive
7,CC(C(=O)NC1CCS(=O)(=O)C1)N1C(=O)/C(=C/c2ccc(Cl)cc2)SC1=S (centres undefined),inactive
8,CN(Cc1ccccc1)CC(O)COc1ccc(CNCc2cc3ccccc3s2)cc1 (centres undefined),inactive
9,COc1ccc2c(c1)OC(O)(C(F)(F)C(F)F)CC2=O (centres undefined),inactive
10,COc1ccc(C(=O)NC(Cc2ccc(OC(=O)c3ccc(OC)cc3)cc2)C(=O)O)cc1 (centres undefined),inactive
11,CN(CCC#N)c1ncnc2scc(-c3ccccc3)c12,inactive
12,Cn1c2ccccc2c(=O)c2c(O)cccc21,inactive
13,COC(=O)c1ccccc1NC(=O)Cn1nc(C(F)(F)F)c2c1CCC2,inactive
14,Nc1cc(N2CCCCCC2)c2nonc2c1[N+](=O)[O-],inactive
15,CCOC(=O)C1(CCOC)CCN(Cc2ccc(C(=O)OC)cc2)CC1,inactive
16,C/C(=N\NC(N)=S)c1cccnc1,inactive
17,O=C(Cn1nc(C(F)(F)F)c2c1CCC2)NCc1ccc(F)cc1,inactive
18,COc1ccc(NC(=O)c2sc(N)nc2-c2ccccc2)cc1,inactive
19,O=S(=O)(Nc1ccc(Cl)cn1)c1cnc(Cl)c(Br)c1,inactive
20,CCCCOc1ccc(Cl)cc1CSc1nncn1N,inactive
21,CC1CCN(C(=O)CN(c2ccc(Oc3ccccc3)cc2)S(C)(=O)=O)CC1,inactive
22,O=C(O/N=C(/c1ccccc1)c1ccncc1)c1ccccc1[N+](=O)[O-],inactive
23,Cc1cccnc1NC(=O)c1cccc(S(=O)(=O)N2CCN(c3ccc(F)cc3)CC2)c1,inactive
24,COC(=O)C(C(=O)Nc1cccc(Cl)c1C)C1CCCC1 (centres undefined),inactive
